This is an account of results in PubChem BioAssay (NCATS).

Each structure is given as a SMILES string. Results filed as inconclusive are left out. The source made the active and inactive calls. Unless noted, calls come from the whole dose curve.

Assay [1] addresses Androgen receptor (Homo sapiens) (UniProt P10275). In words: qHTS assay for small molecule agonists of androgen receptor signaling (AID 588515; active = well fitted curve in the direction sought with a large enough effect in the signal ratio, with a control signal flat; the % refers to the signal ratio; note: % is set by controls: 0 for no effect and ±100 for the full control effect). The following applies: AR-UAS-bla HEK293, beta-lactamase ratio, agonist 16 h; stronger effect = higher value. An outline of the steps:
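Stimulation of an AR-responsive β-lactamase reporter in GripTite HEK293 cells was measured after 16 h compound exposure at 37 °C, via CCF4 fluorescence after 2 h RT. EC50 from Hill fits, normalized to R1881 at 30 nM.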
(In qHTS, concentration-response curves come from the screen itself.)

For assay [2], the target named is Glucocorticoid receptor (Homo sapiens) (UniProt P04150). In words: qHTS assay for small molecule agonists of glucocorticoid receptor signaling (AID 588532; active = well fitted curve in the direction sought with a large enough effect in the signal ratio, with a control signal flat; the % refers to the signal ratio;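 note: 100% = dexamethasone at 0.1 µM and 0% = DMSO only wells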). Conditions: HeLa MMTV-bla, beta-lactamase ratio, agonist, 18 h; stronger effect = higher value; percent of dexamethasone control, DMSO zero. The method in brief: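 Agonist-mode qHTS: GRE-driven beta-lactamase in HeLa cells exposed 18 h to titrated compounds (up to 92 uM), then CCF4 ratio read after 2 h at RT; Hill-fitted EC50, efficacy relative to 0.1 uM dexamethasone.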
Chain of Glucocorticoid receptor (Homo sapiens) (P04150 whole entry, looked up): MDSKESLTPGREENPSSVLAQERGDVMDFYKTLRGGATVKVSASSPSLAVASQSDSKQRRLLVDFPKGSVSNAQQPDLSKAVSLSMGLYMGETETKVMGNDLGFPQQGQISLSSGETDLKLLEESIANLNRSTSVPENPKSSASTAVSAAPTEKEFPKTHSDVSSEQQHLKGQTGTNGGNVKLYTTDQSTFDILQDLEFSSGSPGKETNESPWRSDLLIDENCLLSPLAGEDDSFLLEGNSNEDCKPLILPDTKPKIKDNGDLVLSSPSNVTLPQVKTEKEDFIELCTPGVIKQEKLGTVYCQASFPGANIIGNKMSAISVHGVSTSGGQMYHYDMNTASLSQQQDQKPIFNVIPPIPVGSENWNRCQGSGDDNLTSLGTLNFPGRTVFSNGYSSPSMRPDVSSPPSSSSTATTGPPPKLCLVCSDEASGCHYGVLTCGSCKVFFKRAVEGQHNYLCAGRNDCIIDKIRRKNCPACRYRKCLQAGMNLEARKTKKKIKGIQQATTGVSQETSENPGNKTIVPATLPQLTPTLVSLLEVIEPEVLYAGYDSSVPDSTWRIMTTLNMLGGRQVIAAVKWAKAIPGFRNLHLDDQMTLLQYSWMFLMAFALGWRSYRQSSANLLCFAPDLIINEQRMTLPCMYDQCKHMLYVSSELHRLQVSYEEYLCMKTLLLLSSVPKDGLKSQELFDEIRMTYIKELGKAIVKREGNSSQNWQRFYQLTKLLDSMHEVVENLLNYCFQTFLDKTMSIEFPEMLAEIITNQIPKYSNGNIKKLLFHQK

The target is the same in assay [3]. In words: qHTS assay for small molecule antagonists of glucocorticoid receptor signaling (AID 588533; active = well fitted inhibition curve with a large enough effect in the signal ratio, with a control signal flat, not every such curve was filed as active; the % refers to the signal ratio;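 note: cells stimulated with 2 nM dexamethasone as agonist; % is set by controls: 0 for no effect and ±100 for the full control effect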). The following applies: HeLa MMTV-bla, GRE beta-lactamase ratio, antagonist mode, 18 h; series mostly up to 76.8 µM. The method in brief:
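Antagonist-mode qHTS: compound titrations added to GRE-bla HeLa cells, then dexamethasone 2 nM final; 18 h, 37 C. CCF4 FRET fluorescence normalized to dexamethasone and DMSO; IC50 from Hill fit.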

The target of assay [4] is Peroxisome proliferator-activated receptor gamma (Homo sapiens) (UniProt P37231). In words: qHTS assay for small molecule agonists of peroxisome proliferator-activated receptor gamma signaling (AID 588536; active = well fitted curve in the direction sought with a large enough effect in the signal ratio, with a control signal flat, not every such curve was filed as active; the % refers to the signal ratio;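 note: 0% = DMSO basal wells and 100% = rosiglitazone at 2 µM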). The following applies: HEK293 PPARg-UAS-bla, beta-lactamase ratio, 16 h, percent of rosiglitazone response, DMSO as zero; series mostly up to 76.7 µM. The method in brief:
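Compound treatment: 16 h, 37 C, HEK293 GeneBLAzer cells. Detection: CCF4, 2 h RT. Values: Hill-fit EC50, efficacy as % of 2 uM rosiglitazone.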

Assay [5] addresses Vitamin D3 receptor (Homo sapiens) (UniProt P11473). In words: qHTS assay for small molecule antagonists of vitamin D receptor signaling (AID 588541).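 Note: receptor activated by calcitriol during compound treatment; % is set by controls: 0 for no effect and ±100 for the full control effect.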 Conditions: HEK293T VDR-UAS-bla, beta-lactamase ratio, antagonist mode; series mostly up to 76.7 µM. An outline of the steps: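 Antagonist-mode beta-lactamase reporter assay: HEK293T VDR-UAS-bla cells were exposed to titrated compound alongside 1-alpha,25-dihydroxyvitamin D3 at 3 nM final for 16 h. Values were normalized to the 50 nM agonist control and DMSO basal, with IC50 and efficacy from Hill equation fits.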

For assay [6] the target is unchanged. The assay is described as follows: qHTS assay for small molecule agonists of vitamin D receptor signaling (AID 588543).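 Note: 0% = DMSO basal and 100% = reference agonist control.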 The following applies: HEK293T VDR-UAS-bla, beta-lactamase ratio, 16 h; series mostly up to 76.8 µM. The method in brief:
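Reporter cells (HEK293T, VDR-UAS-bla) were seeded in medium with 2% charcoal-stripped serum and incubated 5 h, then compounds in concentration series were added for 16 h at 37 °C. Stimulation was scaled between DMSO basal and 50 nM 1α,25-dihydroxyvitamin D3.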

A short description of assay [7]: qHTS assay for small molecule agonists of retinoid X receptor alpha signaling (AID 588544). Conditions: HEK293T RXRa-UAS-bla, beta-lactamase reporter, 18 h; 530 nm emission.
A short description of assay [8]: qHTS assay for small molecule antagonists of peroxisome proliferator-activated receptor delta signaling (AID 588535; active = well fitted inhibition curve with a large enough effect in the signal ratio, with a control signal flat, not every such curve was filed as active; the % refers to the signal ratio;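 for max response: cells co-treated with a PPAR-delta agonist as stimulator during compound exposure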). The following applies: HEK293T PPARd-UAS-bla, beta-lactamase FRET ratio, 18 h; 460 nm channel. An outline of the steps: (§1)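 Titrations were run on PPAR-delta-UAS-bla HEK293T cells in charcoal/dextran-stripped serum, incubated 18 h at 37 C. CCF4 fluorescence (460/530 nm) after 2 h RT; Hill equation yields IC50 and maximal response.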

Assay [9] concerns the target Peroxisome proliferator-activated receptor delta (Homo sapiens) (UniProt Q03181). The description is as above. Conditions: HEK293T PPARd-UAS-bla, beta-lactamase FRET ratio, 18 h; series mostly up to 76.7 µM. The method in brief: as §1
The target of assay [10] is Androgen receptor (Homo sapiens) (UniProt P10275). The assay is described as follows: qHTS assay for small molecule antagonists of androgen receptor signaling (AID 588516; active = well fitted curve in the direction sought with a large enough effect in the signal ratio, with a control signal flat, not every such curve was filed as active; the % refers to the signal ratio; note: potency is the fitted concentration of half-maximal effect). The following applies: AR-UAS-bla HEK293, beta-lactamase ratio, antagonist mode, 16 h; series mostly up to 76.8 µM. An outline of the steps:
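Cells were plated and incubated 5 h, compounds added in titration, then R1881 (10 nM final) as agonist. After 16 h at 37 C, CCF4 substrate was loaded for 2 h at room temperature and fluorescence measured.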

Chain of Vitamin D3 receptor (Homo sapiens) (P11473 whole entry, looked up): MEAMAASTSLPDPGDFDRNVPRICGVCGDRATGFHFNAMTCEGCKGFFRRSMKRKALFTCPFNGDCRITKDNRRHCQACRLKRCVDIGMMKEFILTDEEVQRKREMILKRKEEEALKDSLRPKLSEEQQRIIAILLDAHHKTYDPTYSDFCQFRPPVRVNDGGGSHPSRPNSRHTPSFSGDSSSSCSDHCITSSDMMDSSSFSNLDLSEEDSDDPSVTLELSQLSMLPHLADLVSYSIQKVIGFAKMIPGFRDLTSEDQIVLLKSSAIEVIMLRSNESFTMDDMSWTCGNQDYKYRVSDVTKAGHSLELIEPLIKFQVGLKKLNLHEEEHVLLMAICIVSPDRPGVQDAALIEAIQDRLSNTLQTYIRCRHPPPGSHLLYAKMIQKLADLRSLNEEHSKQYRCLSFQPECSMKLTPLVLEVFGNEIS
Chain of Androgen receptor (Homo sapiens) (P10275 whole entry, looked up): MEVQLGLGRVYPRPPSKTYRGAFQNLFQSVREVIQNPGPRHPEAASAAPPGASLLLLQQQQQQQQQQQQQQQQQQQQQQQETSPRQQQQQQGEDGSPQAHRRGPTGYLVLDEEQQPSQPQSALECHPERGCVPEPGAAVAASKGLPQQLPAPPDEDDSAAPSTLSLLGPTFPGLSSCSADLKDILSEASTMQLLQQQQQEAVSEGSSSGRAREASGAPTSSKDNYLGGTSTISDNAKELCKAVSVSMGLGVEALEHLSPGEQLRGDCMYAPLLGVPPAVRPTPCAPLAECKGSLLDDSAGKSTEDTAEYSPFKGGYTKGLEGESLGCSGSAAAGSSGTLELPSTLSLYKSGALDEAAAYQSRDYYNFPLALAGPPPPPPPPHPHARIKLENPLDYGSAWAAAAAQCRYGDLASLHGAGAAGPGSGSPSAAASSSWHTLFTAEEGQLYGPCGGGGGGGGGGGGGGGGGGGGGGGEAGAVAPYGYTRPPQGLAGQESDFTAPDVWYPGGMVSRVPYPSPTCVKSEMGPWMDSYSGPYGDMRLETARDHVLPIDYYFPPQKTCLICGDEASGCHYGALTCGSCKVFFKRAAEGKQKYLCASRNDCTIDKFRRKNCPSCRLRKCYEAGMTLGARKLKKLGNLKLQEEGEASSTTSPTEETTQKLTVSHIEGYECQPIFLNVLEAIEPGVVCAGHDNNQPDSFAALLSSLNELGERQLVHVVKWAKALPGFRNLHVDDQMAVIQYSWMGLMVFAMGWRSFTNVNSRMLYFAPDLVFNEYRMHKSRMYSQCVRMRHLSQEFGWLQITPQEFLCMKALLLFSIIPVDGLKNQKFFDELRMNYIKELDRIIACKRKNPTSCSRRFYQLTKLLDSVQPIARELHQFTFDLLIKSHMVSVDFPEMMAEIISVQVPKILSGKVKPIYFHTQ
Chain of Peroxisome proliferator-activated receptor gamma (Homo sapiens) (P37231 whole entry, looked up): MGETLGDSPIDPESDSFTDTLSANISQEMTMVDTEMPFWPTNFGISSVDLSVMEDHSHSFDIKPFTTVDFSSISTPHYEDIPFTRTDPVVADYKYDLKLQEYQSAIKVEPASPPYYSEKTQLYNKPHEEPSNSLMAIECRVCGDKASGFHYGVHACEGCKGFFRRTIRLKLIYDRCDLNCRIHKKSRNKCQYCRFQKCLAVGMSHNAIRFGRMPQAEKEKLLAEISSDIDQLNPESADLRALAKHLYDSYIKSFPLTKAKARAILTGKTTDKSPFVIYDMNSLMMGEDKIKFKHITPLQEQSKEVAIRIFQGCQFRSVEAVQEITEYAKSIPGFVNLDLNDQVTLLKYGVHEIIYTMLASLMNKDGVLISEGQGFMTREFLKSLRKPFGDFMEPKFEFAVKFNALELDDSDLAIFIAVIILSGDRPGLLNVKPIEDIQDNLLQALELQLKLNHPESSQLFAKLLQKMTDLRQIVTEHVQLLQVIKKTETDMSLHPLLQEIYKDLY
Chain of Peroxisome proliferator-activated receptor delta (Homo sapiens) (Q03181 whole entry, looked up): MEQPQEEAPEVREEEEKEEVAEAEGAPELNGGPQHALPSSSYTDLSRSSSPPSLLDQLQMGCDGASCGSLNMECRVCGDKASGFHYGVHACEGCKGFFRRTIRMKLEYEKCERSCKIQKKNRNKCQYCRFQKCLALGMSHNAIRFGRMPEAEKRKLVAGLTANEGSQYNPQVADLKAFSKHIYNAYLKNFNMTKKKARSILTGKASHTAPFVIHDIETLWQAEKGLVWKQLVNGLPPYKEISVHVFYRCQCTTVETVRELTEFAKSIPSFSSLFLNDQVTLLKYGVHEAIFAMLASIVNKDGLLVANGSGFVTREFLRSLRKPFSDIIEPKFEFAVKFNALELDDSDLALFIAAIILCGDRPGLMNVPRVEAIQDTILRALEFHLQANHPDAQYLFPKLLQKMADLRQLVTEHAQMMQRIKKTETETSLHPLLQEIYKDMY

Regarding `CC(=O)O[C@@H]1CC(C)=C2[C@H]1[C@H](C)CC[C@H]2/C=C(\C)C(=O)O`, the activation in assay [1] is -3.27% (inactive); in [2], 9.44% (inactive). The result in [3], in assay [4], in assay [5] and in assay [6] was inactive. Besides, the max response in assay [7] was determined as 12.6%.

`Nc1ccccc1N`: in assay [2], the activation is 10.6% (inactive). In addition, the outcome in assay [3], in [9], in assay [4], in [5] and in assay [6] was inactive. Also, the max response in [8] is -23.4%; in [7] it was 12.1%.

As to `Cc1ccc(N)cc1O`, the Potency result in assay [10] is “inactive”. The activation in assay [2] was 0.383% (inactive). Further, the result in [3], in assay [9], in assay [4], in assay [5] and in [6] was inactive. For the same compound, the max response in assay [8] is -0.329%; in assay [7] it was 6.75%.

Regarding `CC(=O)O[C@H]1C(=O)[C@@]2(C)[C@H]([C@H](OC(=O)c3ccccc3)[C@]3(O)C[C@H](OC(=O)[C@H](O)[C@@H](NC(=O)c4ccccc4)c4ccccc4)C(C)=C1C3(C)C)[C@]1(OC(C)=O)CO[C@@H]1C[C@@H]2O`, in assay [1], the activation was -6.87% (inactive). Moreover, in assay [10], the Potency was 50.1 nM (active). Besides, the result in [6] was inactive. The max response in assay [7] is -13.7%.
